Screening data as filed in PubChem BioAssay.
GDH-TPI counter-1 – counter-screen for M. tuberculosis FBA inhibitors: GDH-TPI coupled enzymes. GDH-TPI coupled enzyme counterscreen, NADH absorbance. inhibition, % at 4.8 µM. hit rate 1.2% among 360,000; in the data active = inhibition above about 30%
Yp Topo-I inh – inhibitors of Yersinia pestis topoisomerase I; Y. pestis Topo-I cleavage product accumulation, plate reader; activity, % at 10 µM; hit rate 0.064% among 360,000; in the data active = activity above about 50%, passing the limit was not always enough
FBA Mtb inh – inhibits M. tuberculosis FBA enzyme; inhibition, % at 1 µM; purified M. tuberculosis FBA, fluorescence read-out; hit rate 2.3% among 360,000; in the data active = inhibition above about 27%
Target sequence (P9WQA3 whole entry, looked up): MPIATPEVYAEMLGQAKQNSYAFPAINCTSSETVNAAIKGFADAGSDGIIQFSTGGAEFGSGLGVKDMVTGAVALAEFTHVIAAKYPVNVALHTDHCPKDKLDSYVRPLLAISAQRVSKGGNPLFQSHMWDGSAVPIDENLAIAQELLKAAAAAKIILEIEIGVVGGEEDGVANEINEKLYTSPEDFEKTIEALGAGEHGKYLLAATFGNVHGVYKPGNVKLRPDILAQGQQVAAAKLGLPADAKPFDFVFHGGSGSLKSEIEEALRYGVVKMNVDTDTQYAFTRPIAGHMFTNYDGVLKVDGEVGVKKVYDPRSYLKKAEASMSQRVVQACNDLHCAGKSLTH
TcdB GH inh – inhibitors of Clostridioides difficile toxin B glycohydrolase; P18177; TcdB glycohydrolase enzymatic assay, plate reader; inhibition, % at 9.99 µM; hit rate 0.24% among 350,000; AID 652162
PrPC surface inh – inhibitors of human cell surface prion protein PrPC; AID 720596; hit rate 0.43% among 370,000; inhibition, % at 13.8 µM; P04156; TR-FRET read-out; in the data active = inhibition above about 24%
Mtb FBA confirm – confirmation of M. tuberculosis fructose-bisphosphate aldolase inhibitors. shares compounds with FBA Mtb inh. purified M. tuberculosis FBA, fluorescence read-out. inhibition, % at 1 µM. hit rate 78% among 5,600; in the data active = inhibition above about 27%
GDH-TPI counter-2 – GDH-TPI inhibition counter-screen for FBA inhibitors; shares compounds with FBA Mtb inh; GDH-TPI coupled enzyme counterscreen, fluorescence; inhibition, % at 1 µM; hit rate 81% among 5,600; AID 652141
Numbers stand for hits; . = inactive; / = not tested or not shown; + = active, no number. Only some compounds are listed: those with a hit (about 3.2% of all), similar ones and a draw of the others. Rule as the data show it, unless noted: active = inhibition above about 10%; inactive = the rest.

SMILES	GDH-TPI counter-1	Yp Topo-I inh	FBA Mtb inh	TcdB GH inh	PrPC surface inh	Mtb FBA confirm	GDH-TPI counter-2
O=C1c2ccccc2NC(c2cccc(F)c2)N1Cc1ccccc1 (stereo unspecified)	.	.	57.9	.	.	97.0	81.3
CC(C)NC(=O)Nc1ccc2c(c1)C(=O)N([C@@H](C)CO)C[C@@H](C)[C@@H](CN(C)Cc1ccc(C(F)(F)F)cc1)O2	/	/	/	.	/	/	/
CCOC(=O)C1CCCN(C(=O)c2cc(-c3ccccc3)nc3ccccc23)C1 (stereo unspecified)	.	.	.	.	.	/	/
COc1ccc(Cl)cc1NC(=O)CN(C)C(=O)Cc1ccc2c(c1)CCC2	.	.	.	.	.	/	/
N#C[C@H]1[C@H](c2ccccc2C2=CCCCC2)[C@@H](CO)N1S(=O)(=O)c1ccccc1	/	/	/	.	/	/	/
O=C1/C(=C/c2cccnc2)Oc2cc(OS(=O)(=O)c3ccc(Cl)cc3)ccc21	.	.	.	/	.	/	/
Cc1cccn2c(=O)c3cc(C(N)=S)c(=N)n(CCCN4CCOCC4)c3nc12	.	.	57	.	.	56	55
NC1=NN=C(N2N=C(c3ccc(Br)cc3)CC2(O)C(F)(F)F)n2ncnc2C1 (stereo unspecified)	.	.	55.9	.	.	.	.
C[C@@H]1CN([C@@H](C)CO)C(=O)c2cc(C#Cc3ccc(F)cc3)cnc2O[C@H]1CN(C)Cc1ccccn1	/	/	/	.	/	/	/
Cc1ccc(NC(=O)CN(C)C(=O)C(C)OC(=O)c2ccccc2NCCO)cc1 (stereo unspecified)	.	.	92	.	.	98	73
CC1=CC(=O)C(C(C)C)=C/C1=N\OC(=O)c1cccc2nc(C)oc12	.	.	32	.	.	69	59
Cn1c(-c2ccc(CN3CCCCC3)o2)nc2ccccc21	.	.	33	/	.	.	12
O=C(N/N=C/c1c(O)ccc2ccccc12)c1cccnc1	.	.	.	.	.	/	/
COc1ccc(/C=N/Nc2nc3ccccc3[nH]2)cc1OC	.	.	.	.	.	/	/
COc1cc2c(OC)cccc2cc1C(=O)O	.	.	65.0	/	.	+	+
O=C(Nc1ccccc1F)N1CC(=O)N2[C@H](C1)[C@H](c1ccc(C#Cc3ccccc3)cc1)[C@@H]2CO	/	/	/	.	/	/	/
Oc1ccc(-c2nc3ccccc3s2)cc1	.	.	94	.	.	75	63
CCOC(=O)COc1ccc2c(c1)C(=O)CC1(CCCCC1)O2	.	.	53	/	.	89	77
COc1ccc(CN=C2NC(=O)CC(C(=O)Nc3ccc(F)cc3)S2)cc1 (stereo unspecified)	.	.	.	/	.	/	/
C[C@@H]1CN([C@@H](C)CO)C(=O)c2cc(NC(=O)Nc3ccc(F)cc3)ccc2O[C@@H]1CN(C)Cc1ccc(Cl)c(Cl)c1	/	/	/	.	/	/	/
COc1ccccc1NC(=O)N1[C@H](C#N)[C@@H](c2ccccc2)[C@@H]1CO	/	/	/	.	/	/	/
O=c1[nH]c2cc3c(cc2cc1CN(CCN1CCOCC1)C(=S)NCC1CCCO1)OCO3 (stereo unspecified)	.	.	34	.	.	124	125
COC(=O)c1[nH]c2cc(OC)c(OC)cc2c1NC(=O)CN1C[C@H]2C[C@@H](C1)c1cccc(=O)n1C2	.	.	37	.	.	69	54
Cc1noc(C)c1NC(=O)N(C)C[C@@H]1Oc2ccc(NC(=O)NC(C)C)cc2CC(=O)N([C@@H](C)CO)C[C@H]1C	/	/	/	.	/	/	/
CCCCN(CC)CCCNC(=O)c1cc2cc3ccc(C)cc3nc2o1	34.6	.	94.8	.	.	77.6	69.5
SMILES	GDH-TPI counter-1	Yp Topo-I inh	FBA Mtb inh	TcdB GH inh	PrPC surface inh	Mtb FBA confirm	GDH-TPI counter-2
O=C(COc1cc2oc(=O)c3c(c2cc1Cl)CCCC3)NCc1cccnc1	.	.	.	.	.	/	/
O=C(N/N=C/c1ccncc1)NC12CC3CC(CC(C3)C1)C2	.	.	.	.	.	/	/
CCNC(=O)C[C@@H]1CC[C@@H]2[C@H](COC[C@H](O)CN2C(=O)c2ccccn2)O1	/	/	/	.	/	/	/
Cc1ccc(-c2cc(C(=O)NCCCn3ccnc3)c3ccccc3n2)s1	.	.	110.2	.	.	154.4	124.6
N#CCC(=O)Nc1ccc(C(=O)OCC(=O)C23CC4CC(CC(C4)C2)C3)cc1	.	.	.	.	.	/	/
N#Cc1cc2c(=O)n3ccccc3nc2n(CCCn2ccnc2)c1=N	.	.	.	/	.	/	/
O=C1c2ccccc2NC(c2cccc(F)c2)N1Cc1ccco1 (stereo unspecified)	.	.	59.6	.	.	74.3	59.0
Cc1ccc(S(=O)(=O)N[C@H]2CC[C@@H](CCNC(=O)C3CCC3)O[C@H]2CO)cc1	/	/	/	.	/	/	/
Cc1c(OC(C)C(=O)NCc2cccnc2)ccc2c3c(c(=O)oc12)CCCC3 (stereo unspecified)	.	.	61	.	.	+	+
C[C@@H]1CCCCO[C@@H](CN(C)Cc2ccc3c(c2)OCO3)[C@@H](C)CN([C@H](C)CO)C(=O)c2cc(NC(=O)CCC(F)(F)F)ccc2O1	/	/	/	.	/	/	/
C[C@@H]1CN([C@@H](C)CO)C(=O)Cc2cc(NC(=O)Nc3ccc(F)cc3)ccc2O[C@@H]1CN(C)S(=O)(=O)c1ccc(Cl)cc1	/	/	/	.	/	/	/
C[C@H](CO)N1C[C@H](C)[C@H](CN(C)C(=O)Nc2cccc3ccccc23)Oc2c(NC(=O)c3cnccn3)cccc2C1=O	/	/	/	.	/	/	/
C[C@@H]1CN([C@@H](C)CO)C(=O)c2c(c3ccccc3n2C)-c2ccccc2CO[C@@H]1CN(C)C(=O)Nc1cccc(F)c1	/	/	/	.	/	/	/
CCOc1ccc(-c2cc(C(=O)N3CCN(C)CC3)c3ccccc3n2)cc1	.	.	92	.	.	.	.
CCN(CC)CCNC(=O)CCc1c(C)nc2c(c(C)nn2-c2ccc(C)cc2)c1C	.	.	41.0	.	.	.	.
C[C@@H]1CN([C@@H](C)CO)C(=O)c2cc(NC(=O)Nc3cccc4ccccc34)ccc2O[C@@H]1CN(C)Cc1ccc(Oc2ccccc2)cc1	/	/	/	.	/	/	/
COC(=O)C1=CN(c2ccc(OC)cc2)C=C(C(=O)OC)C1c1cccc(F)c1	.	.	.	.	.	/	/
COc1cc(C(=O)NCCCNc2nc3cc(C)c(C)cc3cc2C#N)cc(OC)c1OC	.	.	52	.	.	75	62
CNC[C@@H]1Oc2ccc(NC(=O)NC3CCCCC3)cc2CC(=O)N([C@@H](C)CO)C[C@@H]1C	/	/	/	.	/	/	/
COc1cc(NC(=S)Nc2cccc(Cl)c2Cl)c(OC)cc1Cl	.	.	.	.	.	/	/
COc1ccc(-c2cn(CC[C@@H]3CC[C@H](NC(=O)NC(C)C)[C@H](CO)O3)nn2)cc1	/	/	/	.	/	/	/
O=C(N/N=C/C(Br)=C/c1ccccc1)c1cccnc1	.	.	.	.	.	/	/
